Screening data from PubChem BioAssay.
A selection: hits, their analogues and other compounds. The true share with any hit is near 5.7%.
BAZ2B block = blocks human BAZ2B; AlphaScreen BAZ2B-H3K14Ac peptide displacement; Potency, µM (titrated, usually from 114 µM), without a hit: at the highest dose activity change, negative = inhibition, actives largely listed as inhibitors; 4.4% of 360,000 active; AID 504333; note: potency is the fitted concentration of half-maximal effect; % is set by controls: 0 for no effect and ±100 for the full control effect; nearly all actives have a fitted effect of over 60% in size
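Protein-peptide AlphaScreen: BAZ2B 50 nM, b-H3K14Ac 50 nM, 1x PBS pH 7.4 + 0.01% Tween-20. Preincubation 30 min RT; cpd 30 min RT (top 110 uM); beads 20 min RT, light-protected.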
L3MBTL1 block = blocks human L3MBTL1; Potency, µM (doses to about 57.1 µM), for inactives: at the top dose activity, negative = inhibition, most hits filed as inhibitors; Q9Y468; 0.66% of 230,000 active; AlphaScreen L3MBTL1–H3K9me1 peptide binding; AID 485360; note: potency is the fitted concentration of half-maximal effect; % is set by controls: 0 for no effect and ±100 for the full control effect; nearly all actives have a fitted effect of over 60% in size
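AlphaScreen proximity signal between nickel-chelate acceptor and streptavidin donor beads (final 10 ug/mL) reports binding of 50 nM L3MBTL1 to 75 nM biotin-H3 K9me1 peptide; complex incubated with compounds 30 min at room temperature; cefsulodin titration as control.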
JMJD2A Tudor inh = blocks the human JMJD2A Tudor domain; AlphaScreen JMJD2A-Tudor / H3K4me3 peptide binding; Potency, µM (titrated, usually from 114 µM), for the others: at the highest dose activity change, negative = inhibition, hits mostly inhibitors; 4.4% of 390,000 active; AID 504339; note: potency is the fitted concentration of half-maximal effect; % is set by controls: 0 for no effect and ±100 for the full control effect; nearly all actives have a fitted effect of over 50% in size
HP1b chromo inh = blocks HP1-beta chromodomain binding to methylated histone tails. Potency, µM (series often up to 114 µM), inactives show top-dose activity change, negative = inhibition, actives largely listed as inhibitors. AID 540317. 0.56% of 390,000 active. AlphaScreen HP1-beta / biotin-H3K9me3 peptide binding; note: potency is the fitted concentration of half-maximal effect; nearly all actives have a fitted effect of over 70% in size
Target sequence (P83916 whole entry, looked up): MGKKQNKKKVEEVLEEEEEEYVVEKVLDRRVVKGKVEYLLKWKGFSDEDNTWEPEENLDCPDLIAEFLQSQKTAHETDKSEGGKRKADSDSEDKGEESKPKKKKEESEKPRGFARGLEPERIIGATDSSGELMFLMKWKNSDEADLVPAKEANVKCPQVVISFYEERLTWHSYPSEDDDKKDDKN
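Compound inhibition of the preformed complex between 50 nM HP1-beta and 50 nM biotinylated H3K9me3 peptide was read by AlphaScreen. Buffer was PBS pH 7.4 with 0.01% Tween-20. Incubations ran 30 min at room temperature, with 10 ug/mL donor/acceptor beads.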
JMJD2E inh = inhibitors of human JMJD2E histone demethylase; B2RXH2; JMJD2E catalytic domain, FDH-coupled NADH fluorescence (FDH is formaldehyde dehydrogenase); Potency, µM (highest dose often 57.1 µM), for the others: at the highest dose activity change, negative = inhibition, actives largely listed as inhibitors; 1.6% of 230,000 active; AID 2147; active = well fitted inhibition curve with a large enough effect, not every such curve was filed as active; inconclusive = small, poorly fitted or top-dose-only effect, or another doubt; inactive = no such curve, though single readings can be large or run the other way;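 note: potency is the fitted concentration of half-maximal effect; 0% = wells with enzyme and -100% = buffer wells without enzyme; nearly all actives have a fitted effect of over 50% in size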
Target sequence (B2RXH2 1-337 limits assumed): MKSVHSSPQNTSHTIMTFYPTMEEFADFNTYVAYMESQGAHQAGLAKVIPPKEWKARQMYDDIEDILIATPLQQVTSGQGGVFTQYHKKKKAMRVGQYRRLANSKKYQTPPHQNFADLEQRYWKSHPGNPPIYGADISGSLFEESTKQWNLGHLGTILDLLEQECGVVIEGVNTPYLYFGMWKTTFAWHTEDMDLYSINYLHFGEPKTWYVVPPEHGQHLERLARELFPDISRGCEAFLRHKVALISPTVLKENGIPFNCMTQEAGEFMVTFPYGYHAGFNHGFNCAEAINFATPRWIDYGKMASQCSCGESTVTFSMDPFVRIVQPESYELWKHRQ
PI5P4K alpha inh = inhibitors of human PI5P4K alpha | 1.2% of 330,000 active | PI5P4Kalpha enzyme, ADP-Glo luminescence, 60 min; hits give low values | AID 652105 | max response, %; active = max response of -50% or lower; inconclusive = between -30% and -50%; inactive = -30% or higher; note: value at the top dose of about 77 µM; % is set by controls: 0 for no effect and ±100 for the full control effect
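Compounds were pin-transferred onto PI5P4Kalpha and substrate in HEPES pH 7.4 buffer with EGTA, CHAPS and 5% DMSO. ATP (5 microM final) started the reaction, which ran 60 minutes at room temperature before ADP-Glo detection.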
Active calls of the source: *; ? = inconclusive; . = no result given; [ ] = another dose, or the depositor's remark. Unless noted, calls come from the whole dose curve; as a rule, active = well fitted inhibition curve with a large enough effect; inconclusive = small, poorly fitted or top-dose-only effect; inactive = no such curve, though single readings can be large or run the other way.

SMILES	BAZ2B block	L3MBTL1 block	JMJD2A Tudor inh	HP1b chromo inh	JMJD2E inh	PI5P4K alpha inh
Cc1cccc(OCC(=O)N(Cc2sccc2C)C2CCS(=O)(=O)C2)c1 (stereo unspecified)	-2%	.	-17%	-3%	.	.
COn1c(=O)c(=O)n(O)c2ccccc21	?	14%	79µM*	-5%	-10%	-11
COc1ccc(NC(=S)NNC(=S)Nc2cccc(C(F)(F)F)c2)cc1	?	-28%	?	?	4%	-78*
CSc1nsc(/C=C/Nc2ccc(F)cc2F)c1C#N	?	?	?	-25%	?	-29
Cc1cc(=O)n2[nH]c(NC(=O)c3cccc(Cl)c3)nc2n1	-30%	.	-36%	20%	.	.
COC(=O)/C(=C\c1ccc([N+](=O)[O-])o1)NC(=O)c1ccccc1	-4%	.	0%	21%	-6%	4
COC1=C(Nc2ccccc2)C(=O)C(OC)=C(Nc2ccccc2)C1=O	.	.	-17%	20%[57 µM]	.	6
CCOC(=O)c1sc2nccc(N(C)C)c2c1N=CNOCc1ccccc1	98%	.	53%[57.1 µM]	208%	?	21
COc1ccccc1NC(=O)c1c(C)cc(C)nc1SCC(=O)Nc1cccc(C)c1	-27%	.	-4%	37%	.	.
CC(C)(C)c1ccc(OCCCn2ccnc2)cc1	50µM*	-7%	25µM*	?	.	13
Cc1cc(=O)oc2cc(OCC(=O)NCCCn3ccnc3)ccc12	-19%	.	9%	25%	.	-1
CC(C)CCNC(=O)C1CCN(S(=O)(=O)c2ccc3nc4c(c(C(=O)O)c3c2)CCCCC4)CC1	-20%	.	-5%	31%	.	8
CCCOc1ccc(C(=O)NC(=S)NNC(=O)c2c(-c3ccccc3)noc2C)cc1	-3%	1%	?	-5%	11µM*	-7
Cc1n[nH]c(=O)nc1N/N=C/c1ccco1	25µM*	.	?	14%	-19%	-1
Cc1ccc2c(Sc3ccc(Cl)cc3)c(C(=O)NCCC(C)C)[nH]c2c1	?	.	?	10%	.	.
CCOc1ccc(N(CC(=O)N/N=C/c2ccc(OC(C)C)cc2)S(C)(=O)=O)cc1	56µM*	-2%	?	1%	2%	0
CN(C(=O)c1ccoc1)c1ccccc1I	.	.	-1%	34%	.	.
Cc1ccc(CN2C(=O)C(O)(CC(=O)c3ccc(C)cc3)c3ccccc32)cc1 (stereo unspecified)	13µM*	.	50µM*	?	.	.
Cc1cc(O)c(/C=N/Nc2ccccc2Cl)c(=O)o1	-4%	-1%	56µM*	17%	?	0
CCOC(=O)c1cc2c(=O)n3ccccc3nc2n(CC2CCCO2)c1=NC(=O)c1ccc(F)cc1 (stereo unspecified)	5%	.	-7%	11%	.	.
Clc1ccc(C2=C3CCCCn4c(-c5ccccc5)c[n+](c43)C2)cc1	50µM*	-27%	?	2%	?	?
COc1cc(/C=C2/C(=O)c3cccc([N+](=O)[O-])c3C2=O)c(Br)cc1O	20µM*	-15%	18µM*	25µM*	-25%	-60*
CCOc1ccccc1NS(=O)(=O)c1cc2[nH]c(=O)c(=O)[nH]c2cc1C	-8%	.	-11%	5%	.	.
Clc1ncc2[nH]cnc2n1	0%	.	0%[11.4 µM]	18%	?	-5
CC1C(=NO)C(C)C(c2ccc(N(C)C)cc2)NC1c1ccc(N(C)C)cc1 (stereo unspecified)	40µM*	25µM*	-8%	29%	?	.
SMILES	BAZ2B block	L3MBTL1 block	JMJD2A Tudor inh	HP1b chromo inh	JMJD2E inh	PI5P4K alpha inh
CCc1ccc(S(=O)(=O)/N=C2\C=C(Nc3ccc(C(=O)O)cc3)C(=O)c3ccccc32)cc1	7.9µM*	.	28µM*	?	.	-9
CCOc1ccc(N=C2NC(=O)S/C2=C\c2ccc(OC)cc2)cc1	?	.	28µM*	0%	-3%	.
Cn1c(N)c(C(=O)CSc2nnc(C3CC3)n2-c2ccccc2)c(=O)n(C)c1=O	-2%	-1%	-5%	17%	.	-4
O=C(NCc1ccc2[nH]c3c(c2c1)CCCC3)N1CCOCC1	-1%	.	.	.	?	.
COc1cc(/C=C2/SC(=S)N(CCC(=O)Nc3ccc(C(=O)O)cc3)C2=O)cc(OC)c1OC	?	.	?	6%	.	2
Cc1c(C)n(C)c2ccc(C(=O)NCCCN(C)C3CCCCC3)cc12	25µM*	.	?	1%	.	7
CC1=NOC(=O)/C1=C/c1ccc(O)c(Cl)c1	50µM*	.	-17%	10%	.	-10
O=C(CSc1ncnc2sc3c(c12)CCC3)Nc1ccccc1C(=O)O	-14%	.	-14%	3%	1%	-84*
CC(C)OC(=O)C(C(=O)C(F)(F)F)c1cc(NS(=O)(=O)c2ccc3ccccc3c2)c2ccccc2c1O (stereo unspecified)	-36%	-12%	35µM*	?	?	-22
COc1ccc(OC)c(CN2CCN(C(=O)c3ccco3)CC2)c1	?	0%	0.79µM*	?	.	6
Cc1ccc(S(=O)(=O)ON2C(=O)c3ccccc3C2=O)c(C)c1	13%	8%	50µM*	45µM*	?	-25
CNC(=O)c1[nH]cnc1C(=O)NCC(=O)OC(C)(C)C	-30%	6%	-8%	45%	.	-1
